# DAX1 inh-1: DAX1 (NR0B1) inhibitors, primary screen, cell-based, HEK293, Gal4-DAX1, luciferase luminescence | inhibition, % at 6.75 µM | hit rate 0.99% among 340,000 | HEK293 Gal4-DAX1 luciferase reporter | Nuclear receptor subfamily 0 group B member 1 (Homo sapiens), P51843;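 active means inhibition above the mean over all tested compounds plus 3 SD, cut at about 4.2% in these data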;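 further: 0% = DAX1-transfected cells with DMSO and 100% = empty-vector control cells with DMSO; inhibition shows as a rise in luminescence from relieved DAX1 repression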
# Target sequence (P51843 207-470 limits assumed): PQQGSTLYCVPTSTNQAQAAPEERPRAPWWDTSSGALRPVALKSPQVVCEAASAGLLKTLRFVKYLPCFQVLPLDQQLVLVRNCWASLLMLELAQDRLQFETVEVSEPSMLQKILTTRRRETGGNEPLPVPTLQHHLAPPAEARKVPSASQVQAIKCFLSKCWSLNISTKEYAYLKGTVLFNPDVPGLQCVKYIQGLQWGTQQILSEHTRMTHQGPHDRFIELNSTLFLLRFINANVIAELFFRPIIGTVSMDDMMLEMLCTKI
# hgDAF12 agonist: H. glycines DAF-12 receptor agonists, primary screen, cell-based, luminescence, HEK293, GAL4 fusion, UAS-luciferase; hit rate 1.8% among 370,000; HEK293 GAL4-hgDAF12 UAS-luciferase reporter, agonist luminescence; normalized to butyrate control; AID 687014, 2013; Nuclear hormone receptor DAF-12 (Heterodera glycines), GAL4 fusion; activation, % at 6.8 µM;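 active means activation above a cutoff set at the mean of all screened compounds plus 3 SD, cut at about 10% in these data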;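 further: 0% = DMSO wells and 100% = sodium butyrate wells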
# ssDAF-12 act: S. stercoralis DAF-12 nuclear receptor activators, primary screen, cell-based, luminescence, HEK293, GRIP1 co-expression, lit1-tk-luc | hit rate 1% among 370,000 | Nuclear hormone receptor DAF-12 (Strongyloides stercoralis) | activation, % at 6.8 µM | AID 652126, 2013 | HEK293 ssDAF-12/GRIP1 lit1-tk-luc reporter; % of 3 µM dafachronic acid response;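 active means activation above the mean over all tested compounds plus 3 SD, cut at about 0.9% in these data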;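 further: 0% = DMSO-only wells and 100% = 3 µM delta7-dafachronic acid wells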
# DAX1 inh-2: DAX1 (NR0B1) inhibitors on StAR promoter, primary screen, cell-based, luminescence, SF-1 (NR5A1), full-length DAX-1. HEK293T StAR-luciferase reporter, SF-1/DAX-1 repression relief. inhibition, % at 6.8 µM. hit rate 1.1% among 370,000;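 active means inhibition above the mean over all tested compounds plus 3 SD, cut at about 3.6% in these data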;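 further: 0% = DAX-1 cells with DMSO and 100% = cells lacking DAX-1 with DMSO; higher inhibition means more luminescence from relief of DAX-1 repression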
# AHR act: AHR activators, primary screen, cell-based, luminescence, luciferase reporter, human | Aryl hydrocarbon receptor (Homo sapiens), P35869 | AHR-responsive luciferase reporter cells | activation, % at 5 µM | hit rate 2.5% among 320,000; in the data active means activation above about 47%;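 further: 0% = vehicle wells and 100% = reference agonist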
# hcDAF-12 act: H. contortus DAF-12 nuclear receptor activators, primary screen, cell-based, luminescence, HEK293, lit1-tk-luc reporter | HEK293 hcDAF-12 lit1-tk-luc reporter; 0% DMSO, 100% Δ7-dafachronic acid | hit rate 1.4% among 370,000 | activation, % at 6.8 µM;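 active means activation above the mean of all tested compounds plus 3 SD, cut at about 5.5% in these data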;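 further: 100% = response to 3 µM Δ7-dafachronic acid high control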
# * = called active by the depositor; nt = no result given. An excerpt weighted towards active compounds, which were near 5.7% of everything screened.
SMILES,DAX1 inh-1,hgDAF12 agonist,ssDAF-12 act,DAX1 inh-2,AHR act,hcDAF-12 act
COc1cc(C)ccc1OCc1cc(C(=O)NC(C)Cn2cncn2)no1 (configuration not stated),2,11*,1,2,21,4
CC(=O)c1c(C)[nH]c(C(=O)CN2C(=O)NC3(CCCCC3C)C2=O)c1C (configuration not stated),1,1,-1,2,nt,0
Cc1cccc(NC(=S)N2CCN(Cc3ccccc3)CC2)c1C,-1,1,-1,0,0,5.9*
Fc1ccccc1Nc1nc(N2CCOCC2)nc(N2CCOCC2)n1,-3,1,0,0,nt,-2
COc1ccc(Cc2nc3ccc(C(=O)NCC(C)(C)OC)cc3o2)cc1,4.6*,9,0,2,14,4
CCOC(=O)c1cc(-c2ccccc2)n(CCC(=O)NC(C)CC)c1C (configuration not stated),-1,0,-2,-1,2,-3
NC(=O)C1(N2CCCCC2)CCN(C(=O)c2cccn3c(=O)c4cc(Cl)ccc4nc23)CC1,1,0,-1,0,26,-1
CCOC(=O)CC[C@@]1(C(=O)OCC)C[C@@H](CC(=O)NCCCOC)C(=O)N2CCCC=C21,nt,0,1.6*,1,nt,0
Cc1ccc(CCNC(=O)c2cc(-c3ccncc3)nc3ccccc23)cc1,2,0,-2,0,18,-2
CCOc1cc2c(cc1/C=C/C(=O)O)OC(C)C2 (configuration not stated),4.7*,-4,-1,-1,0,-2
C=CCn1c(SCCN2CCCC2)nc2c([nH]c3ccccc32)c1=O,0,4,1,0,24,4
COc1ccccc1-c1nnc(NC(=O)OCC(C)C)s1,0,1,-1,-1,64*,0
Cc1ccc(CN2CCN(/N=C/c3cc(Br)cc(Br)c3O)CC2)cc1,-1,1,-1,-1,-1,0
Cc1nc(NC(=O)c2ccc(Br)o2)sc1C,2,10,0,2,10,2
CCC1COC(c2cccn2Cc2ccccc2Cl)=N1 (configuration not stated),5.9*,4,-1,0,-3,1
C=CCSc1nc2ccccc2c2nc(-c3ccccc3)nn12,4.7*,3,0,0,29,2
O=C(CSc1nc2ccc(Cl)cc2[nH]1)c1c[nH]c2ccccc12,0,0,1,0,77*,4
CC(=O)c1ccc(OC(=O)CCN2c3ccccc3Sc3ccccc32)cc1,-1,-1,0,-1,-1,-1
O=C1N=C(N2CCOCC2)S/C1=C1\C(=O)N(Cc2ccccc2)c2ccccc21,4.4*,4,-1,0,0,1
Cc1ccc2nc(SCC(=O)NC3CC3)[nH]c2c1,1,2,-1,1,19,0
CN(C)c1ccc(NC(=O)COC(=O)c2cc(=O)c3ccccc3o2)cc1,1,2,-1,-1,2,0
CCOC(=O)c1cc2c(s1)-c1ccccc1CC2,2,5,1,2,24,6.4*
COc1ccccc1Cn1c(C(C)C)nc2ccccc21,0,-2,-2,0,-2,-2
Clc1ccccc1CNCC1CCCO1 (configuration not stated),5.9*,2,0,-1,2,1
C=CCNC(=O)c1onc(CSc2ccncc2)c1C(=O)NCC=C,-1,0,-1,-1,27,-2
O=C(COc1ccccc1/C=C1\SC(=O)NC1=O)Nc1ccc(F)cc1,0,1,-2,0,98*,-1
Cc1cccc(NC(=O)c2ccc(N3CCCCC3)c([N+](=O)[O-])c2)n1,1,10,0,1,5,3
CN(C)S(=O)(=O)c1ccc(C(=O)Nc2nnc(SCC(=O)NCC3CCCO3)s2)cc1 (configuration not stated),0,4,0,2,-1,1
COc1ccccc1C(=O)NC(C)C(c1cccs1)N1CCOCC1 (configuration not stated),1,3,1.7*,0,7,2
CC(C)(C)c1ccc(C2=CC(c3ccccc3F)n3ncnc3N2)cc1 (configuration not stated),0,2,-1,0,26,0
